Screening data as filed in PubChem.
VDR inh: inhibitors of human vitamin D receptor | AID 504847 | VDR-SRC2-3 peptide fluorescence polarization, 2 h | Potency, µM, inactives show max response, negative = inhibition, hits mostly inhibitors | actives 0.93% (n = 400,000) | P11473
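Measured by FP: displacement of SRC2-3 coactivator peptide from VDR by library compounds, following a two-hour ambient incubation.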
Tau fluor cs: counter-screen for tau fibril formation inhibitors; tau K18 P301L Alexa594 fluorescence, heparin fibrillization; Potency, µM (titrated, usually from 57.7 µM), for the others: at the top dose activity change, negative = decrease; actives 0.93% (n = 280,000); note: nearly all actives have a fitted effect of over 55% in size
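Human K18 P301L tau (15 uM unlabeled plus 0.24 uM Alexa 594-labeled, final) in 100 mM sodium acetate pH 7 was mixed with compound and 20 uM heparin and incubated 6 hr at 37 C.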
Tau FP inhib: tau fibrillization inhibition (FP); P10636; AID 1468; Potency, µM (doses to about 57.7 µM), inactives show top-dose activity, negative = inhibition, usual class: inhibitors; actives 0.39% (n = 280,000); K18 P301L tau heparin fibrillization, Alexa594 FP, 6 h; note: nearly all actives have a fitted effect of over 55% in size
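K18 P301L tau (15 uM unlabeled/0.24 uM Alexa 594-labeled, final) + compound + heparin 20 uM final; 100 mM NaOAc pH 7; 6 hr 37 C; ThT 30 uM final added, 1 hr RT; FP ex 555/em 632 nm.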
PLK1 PBD inh: blocks phosphopeptide binding to human PLK1 polo-box domain; P53350; Plk1 PBD binding of FITC phosphopeptide, fluorescence polarization; Potency, µM, without a hit: max response, negative = inhibition, most hits filed as inhibitors; actives 2.8% (n = 360,000); note: series mostly up to about 57 µM; nearly all actives have a fitted effect of over 65% in size
Sfp inh: blocks B. subtilis Sfp PPTase activity; Q9F4F7; Potency, µM, inactives show largest response in the series, negative = inhibition, actives largely listed as inhibitors; actives 3.5% (n = 310,000); Biochemical Sfp PPTase activity, qHTS; AID 1490;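 note: the enzyme is Sfp with the accession as filed and its product quenches rhodamine fluorescence; 0% = enzyme reaction without inhibitor and -100% = no enzyme wells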
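Fluorescence-quenching assay with 15 nM Sfp, 5 uM rhodamine-CoA and 12.5 uM BHQ-2-labelled ybbR peptide in pH 7.6 Hepes/MgCl2 buffer. Enzyme was pre-incubated with compound for 15 min at room temperature. Rate was taken from the 30-min fluorescence change (525/598 nm).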
Tau ThT inhib: inhibitors of human tau fibril formation, thioflavin T binding; Potency, µM (top dose mostly 57.4 µM), for the others: at the top dose activity, negative = inhibition, usual class: inhibitors; actives 2.1% (n = 270,000); recombinant tau K18 P301L (four-repeat tau fragment), heparin-induced fibrillization, ThT fluorescence; note: nearly all actives have a fitted effect of over 55% in size
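Recombinant human tau K18 fragment […] carrying P301L, 15 uM unlabeled plus 0.24 uM Alexa 594-labeled, was fibrillized with 20 uM heparin in 100 mM sodium acetate pH 7 for 6 hr at 37 C; 30 uM ThT fluorescence read after 1 hr.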
TbPYK inh: confirmation of Trypanosoma brucei pyruvate kinase inhibitors; shares compounds with PLK1 PBD inh; recombinant TbPYK, Kinase-Glo ATP luminescence; Potency, µM (series often up to 76.9 µM), for inactives: top-dose activity change, negative = inhibition, actives largely listed as inhibitors; actives 67% (n = 890); AID 720569; note: nearly all actives have a fitted effect of over 70% in size
TbPYK ADP-Glo: orthogonal confirmation of Trypanosoma brucei pyruvate kinase inhibitors; actives 62% (n = 890); Potency, µM (series often up to 76.9 µM), without a hit: top-dose activity change, negative = inhibition, usual class: inhibitors; recombinant TbPYK, ADP-Glo luminescence, 60 min; shares compounds with PLK1 PBD inh; note: nearly all actives have a fitted effect of over 75% in size
Starred values were filed as active, the others as inactive; ? = inconclusive; nt = no result given. Shown are actives, neighbours in structure and some others; about 6% of the full set was active somewhere. Calls come from the whole dose curve; as a rule, active = well fitted curve in the direction sought with a large enough effect; inconclusive = small, poorly fitted or top-dose-only effect, or another doubt; inactive = no such curve, though single readings can be large; an effect the other way counts as inactive or inconclusive. Unless noted, % is set by controls: 0 for no effect and ±100 for the full control effect; potency is the fitted concentration of half-maximal effect.

SMILES | VDR inh | Tau fluor cs | Tau FP inhib | PLK1 PBD inh | Sfp inh | Tau ThT inhib | TbPYK inh | TbPYK ADP-Glo
CCOC(=O)[C@]12Cc3ccccc3[C@H]1N(C(C)C)C(=O)c1ccccc12 | nt | nt | nt | ? | nt | nt | 22µM* | 32µM*
NC(N)=N/N=C/c1ccc(N2CCOCC2)cc1 | -2% | -26% | -13% | 2% | 2% | ? | nt | nt
COc1ccc(OC)c(N2C(=O)NC(=O)/C(=C/c3ccc([N+](=O)[O-])s3)C2=O)c1 | ? | ? | 14µM* | 4.7µM* | 10µM* | 13µM* | 4.5µM* | 7.1µM*
O=C(CCn1c(=O)oc2ccccc21)N1CCC2(CC1)OCCO2 | 8% | -5% | -3% | -6% | -11% | -2% | 3% | -8%
O=[N+]([O-])c1cc(I)c(O)c(I)c1 | ? | nt | nt | nt | 11% | nt | nt | nt
